We go through 69 compounds from ChEMBL document CHEMBL4513216, “Probing the Open Global Health Chemical Diversity Library for Multistage-Active Starting Points for Next-Generation Antimalarials” (ACS Infect Dis, 2020).

Screen size: about 65,000 compounds; about 2,100 (3.2%) showed an effect of 50% or more. The median lay at about -52%. This excerpt belongs to a sample that is enriched for strong results.

The test system of this assay is Plasmodium falciparum. Kind of assay: Screen against P. falciparum Asexual Blood Stage (ABS), at 5uM. In kind it is functional, Dd2. Conditions: tested at 5 uM.
Regarding `Cc1cccc(CN2CCCC3(CCN(CC4CCCO4)CC3)C2)n1` (centres undefined), the INHIBITION is given as 45.2%.
Consider `CN(Cc1ccco1)[C@@H]1CN(Cc2nccn2C)[C@@H]2CCCO[C@H]12`, for which the INHIBITION is -23.8%.
The value for `COc1ccc(OCc2sc(C3(O)CCCNCC3)nc2C)cc1` (centres undefined) was 14.8%; that for `CCC(CNC(=O)c1ccccc1Br)N1CCc2ccccc2C1` (centres undefined) was 41.5%; that for `CN(C)c1ncc(CNC(=O)Nc2ccccc2C(F)(F)F)n1C` was -113%.
The value for `CCCS(=O)(=O)N1C[C@H]2CC[C@@H](C1)N(Cc1cscn1)C2=O` was -60%; that for `CC1CCN(C(=O)C(C)N2CCN(c3nccs3)CC2)CC1` (centres undefined) was -55.4%; that for `c1cc(CC2CCCNC2)nc(NCCc2cnccn2)c1` (centres undefined) was -96.3%.
Consider `COc1ccc(CN2C[C@@H]3CN(Cc4cccnc4)CCO[C@@H]3C2)cc1`, for which the INHIBITION was -76.4%.
The value for `COC1[C@@H]2CC[C@H]1CN(c1nc(C)nc3sccc13)C2` (some centres undefined) was -88.3%.
For the compound `Cn1c2ccccc2c2ncn(CCN3CCOCC3)c(=O)c21`, the INHIBITION is listed as -57.9%.
As for `Cc1nc(CN2CCc3ncnc(C)c3CC2)cs1`, the INHIBITION is -152%.
For `CC(C)n1nc2c(cc1=O)CN(c1ncnc3ccsc13)CC2`, the INHIBITION was determined as -31%.
Then `O=C1N[C@@H]2CCN(C(=O)C3CCCC3)[C@@H]2C(=O)N1c1ccc(F)cc1`, with 56.1%; and `O=C(NCC1CC1)[C@H]1C[C@H]2OCC[C@H]2N(CCc2ccccc2)C1`, with -62.8%; and `NC(=O)c1c(-c2ccc(Cl)cc2Cl)csc1NC(=O)CCCC(=O)O`, with -162%.
As for `Cc1cc(C2NC(=O)CN2Cc2ccc(Br)cc2)cc(C)c1O` (centres undefined), the INHIBITION is given as -78.2%.
With `Cc1ncc2c(n1)CN(CC(=O)Nc1ccc(Cl)cn1)CC2`, the INHIBITION is on record as 6.47%.
Then `O=C(NCc1ccco1)[C@@H]1CC[C@@H]2[C@@H](CCN2Cc2ccc(F)cc2)O1`, with 67.2%; and `CCn1ncc2c(C(F)(F)F)cc(-c3ccn(C)n3)nc21`, with -88%.
As for `COc1cccc(-c2noc(C3CCN(Cc4ccccc4F)C3)n2)c1` (centres undefined), the INHIBITION was -118%.
Turning to `Cc1cc(C[C@@H]2CCC[C@H]2NCc2ccccc2C(F)(F)F)on1`, the INHIBITION came to 15.6%.
Take `COc1cccc(CN2CCCC2c2cccc(F)c2)c1OC` (centres undefined): the INHIBITION was determined as 55.4%.
Then `NC(=O)C1CCN(c2nccc(-c3c[nH]nc3C3CCCCC3)n2)CC1`, with 16.3%.
For `c1cnn(CC2CCCCN2Cc2cn3ccsc3n2)c1` (centres undefined), the INHIBITION is listed as -19.1%.
Consider `NCCSc1nccc(-c2cnc(C3CC3)nc2-c2ccco2)n1`, for which the INHIBITION is recorded as -39.7%.
`Brc1csc(-c2noc(C3COCCO3)n2)c1` (centres undefined): the INHIBITION was -301%.
Then `Cc1ccc(C(=O)Nc2ccc(S(=O)(=O)/N=C3\CCCN3C)cc2)s1`, with -13.1%; and `C[C@@H]1CN(C2(C(=O)N3CCNCC3)Cc3ccccc3C2)C[C@H](C)O1`, with 63.4%.
As to `Cc1nc(CN(C)c2nccc(N(C)C)n2)cs1`, the INHIBITION is recorded as 27.2%.
As for `Cc1nc(N2CCCC2)nc2c1CCN(C(=O)N1CCCC1)CC2`, the INHIBITION is given as 47%.
As for `Cc1ccc(CN2CCOCC3(C2)CN(c2ccc(C)s2)C(=O)CO3)o1` (centres undefined), the INHIBITION is on record as -71.8%.
In the case of `COc1ccccc1N1CCC(CNCc2cccc(O)c2)C1` (centres undefined), the INHIBITION is reported as 56.8%.
The value for `COc1cc(NC(=O)NCc2nccn2C)ccc1Br` was -84.1%; that for `CCS(=O)(=O)N1CCC2(CC1)CN(c1ccsc1)C(=O)CO2` was -0.697%.
The value for `O[C@H]1CC[C@@H](Cc2cc(-c3ccccc3)on2)O[C@@H]1CNCC1CC1` was 39.2%; that for `COc1cccc(CN2CC[C@H]3[C@@H](C2)[C@H](c2ccsc2)CN3C(C)=O)c1` was 54.8%; that for `Cc1cccc(C(C(=O)NC(C)(C)CN2CCOCC2)N(C)C)c1` (centres undefined) was 32%.
The value for `CCC[C@@H]1CN(Cc2cc3c(cc2OC)OCO3)C[C@H]1C(=O)O` was -43.7%.
As to `COC(=O)[C@H]1C[C@@H](O)CCN1S(=O)(=O)c1cc(C)c(Cl)cc1C`, the INHIBITION was -190%.
As for `Cc1ccc2nc(C)cc(NCCNS(=O)(=O)c3cn(C)nc3C)c2c1`, the INHIBITION is given as 47.8%.
For `COc1ccc(CN)c(OC(F)F)c1`, the INHIBITION is on record as -30%.
Then `Cc1ccc(CN2CCN(c3cncc(N(C)C)n3)CC2=O)cc1C`, with -30%; and `CN1CCCCC1c1ncc2c(n1)CCN(Cc1ccc(Cl)c(F)c1)C2` (centres undefined), with 65.6%; and `COc1ccc(CN2CCC(C(N)=O)CC2)cc1SC(F)(F)F`, with 63.5%.
Consider `COc1cc(N2C[C@H]3CCC[C@@H](CN4CCCC4)[C@H]3C2)ncn1`, for which the INHIBITION is -13.2%.
Consider `c1ccc(-c2nc3c(c(NCCc4c[nH]cn4)n2)CCNC3)cc1`, for which the INHIBITION was determined as 51.1%.
Then `Cc1ccc(CN2CCc3c(nnn3C)C2COCc2ccccc2)s1` (centres undefined), with -109%; and `CC(C)c1cc(CN(C)C(=O)C(C)N2CCc3ccccc3C2)no1` (centres undefined), with -28.5%; and `Cc1ncnc2c1CCN(S(=O)(=O)C1CC1)CC2`, with -47.1%.
Then `Cc1ccc(CN(Cc2ccncc2)C2CC(C)(C)NC(C)(C)C2)o1`, with 66.9%; and `Cc1cnc(C(=O)N[C@H]2CN(CCS(C)(=O)=O)C[C@@H]2C2CC2)cn1`, with -47.7%; and `COc1ccc(CN2CCc3sccc3C2C)cc1CN1CCOCC1` (centres undefined), with 56.1%.
The value for `Cn1cc(N2CC3(CCN(CC4CC4)CC3)OCC2=O)cn1` was -53.1%; that for `COc1ccc(S(=O)(=O)N2CCC[C@@H]3CN(C(=O)C4CC4)C[C@@H]32)cc1` was -95.9%; that for `CCOc1ccc(OCCN2CCC(N3CCNC3=O)CC2)cc1` was -43.4%.
Consider `COc1cccc(-c2cc(NCCN(C)C)nc3[nH]ccc23)n1`, for which the INHIBITION is 53.1%.
Take `CCN(CC)Cc1nc2c(o1)CN(S(=O)(=O)c1cccs1)C2`: the INHIBITION is reported as -61.5%.
The value for `COc1cc2c(c(OC)c1OC)CCN(CCn1cncn1)CC2` was -167%; that for `CO[C@H]1CN(C(=O)OC(C)(C)C)CC1NCc1ccco1` (some centres undefined) was -47.8%; that for `CCCn1cc(-c2cc(-c3cc(CC)n[nH]3)c(C#N)c(N)n2)c(C)n1` was -20.1%.
For the compound `CCOCC(=O)N1C[C@@H]2CC[C@H](Oc3ccccc3)[C@@H]2C1`, the INHIBITION is listed as -68.1%.
The value for `O=C(Cc1ccncc1)N1CCC2(CC1)CC(c1ccccc1)CO2` (centres undefined) was -26.8%; that for `CCN(CC)C(CNS(=O)(=O)NCc1ccccc1)c1ccco1` (centres undefined) was 67%; that for `COc1ccc(CNC(Cn2cncn2)c2ccccc2)cc1C` (centres undefined) was -102%.
For `O=C(CC1CCCC1)N1C[C@@H]2CCN(c3cccnc3)C[C@@H]2C1`, the INHIBITION is on record as -58.1%.
Then `COc1cc(N2C[C@@H]3COC[C@]3(COCc3ccncc3)C2)ncn1`, with -1.95%.
Then `CN(C)CC(=O)N1CCCC1c1cncc(Oc2ccc(F)cc2)n1` (centres undefined), with 61.2%; and `Cc1ccc(S(=O)(=O)N2CC[C@H]3CO[C@H](CN(C)C)[C@H]3C2)cc1`, with 12.4%.
